Data published in PubChem BioAssay AID1273 (Columbia University Molecular Screening Center, 2008).
In all, about 130,000 compounds went through this assay and about 1,200 (0.92%) were called active.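 How the source made its calls: active means inhibition above the mean plus 3 SD, with well images judged a real hit on visual review (cut at about 60% in these data, passing the limit was not always enough); inconclusive means inhibition over the cutoff but images rejected on review; inactive means inhibition not above the cutoff.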 Many of the other results were omitted from the sample, so actives are more common in it than they were.

experiment: inhibitors of insulin promoter-driven GFP, primary screen, imaging, TRM-6 cells (human fetal islet line), eGFP reporter, cell count (AID 1273;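 on normalized cell count: cells exposed to compound for 48 h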); conditions: at 2 µM, reporter expression induced with tamoxifen; inhibition: stronger effect = higher value; normalized cell count: measured here: cell count, toxicity

Compound	inhibition	normalized cell count
COc1cccc(NC(=O)C2CCCN2C(=O)OCc2ccccc2)c1 (stereo not drawn)	-34.4% (inactive)	106%
COc1cc(C(=O)NCc2ccc(-n3cccc3)cc2)cc(OC)c1OC	46.1% (inactive)	69%
O=C(COc1cccc2ccccc12)Nc1cc(S(=O)(=O)N2CCOCC2)ccc1N1CCOCC1	11.1% (inactive)	67.5%
Cc1ccc(S(=O)(=O)c2ccc(Oc3ccccc3)cc2)cc1	-87.1% (inactive)	116%
CN(C)CCNC(CC(=O)Nc1ccc(Cl)c(Cl)c1)C(=O)O (stereo not drawn)	44.2% (inactive)	104%
O=C(CC1C(=O)NCCN1Cc1ccc(-c2ccccc2)cc1)NCc1ccncc1 (stereo not drawn)	0% (inactive)	65.4%
Fc1ccccc1/C=C1\CCCC2=C1Nc1ncnn1C2c1ccccc1F (stereo not drawn)	86.1% (active)	102%
Cc1ccc(CNC(=O)C2CCCN2C(=O)NCc2ccccc2)cc1 (stereo not drawn)	59% (inactive)	73.5%
Cc1cccc(N2C(=O)c3cccnc3C2=O)c1	11.4% (inactive)	66.7%
CC(=O)c1cccc(NC(=O)N2CCCC2C(=O)NCCc2ccccc2)c1 (stereo not drawn)	82.1% (active)	27.6%
O=CN1CCN(C2CC(=O)N(c3ccc4c(c3)OCO4)C2=O)CC1 (stereo not drawn)	20.9% (inactive)	129%
COc1ccc(Cn2nnc3c(=O)[nH]c(C4CCN(C(=O)c5ccccc5Cl)CC4)nc32)cc1	72.7% (active)	34.3%
CCOC(=O)c1cc2ccccc2nc1C	57.1% (inactive)	47.1%
CC1CCN(CCC(=O)Nc2ccccc2)CC1	78.6% (active)	39.9%
Cc1ccc(N(C(=O)c2ccc(CN3CCOCC3)o2)C(C(=O)NCCC(C)C)c2cccs2)c(C)c1 (stereo not drawn)	8.11% (inactive)	114%
NC(=O)Cc1nc2scc(-c3ccc(Cl)cc3)c2c(=O)[nH]1	5.88% (inactive)	114%
Cc1ccc(Cl)c(NC(=O)CN2CCN(C=O)CC2)c1	-71.4% (inactive)	117%
Cc1ccc(SCC(=O)Nc2ccc3c(c2)OCCO3)cc1	20.6% (inactive)	137%
Cc1cccc(C)c1NC(=S)N(Cc1cccnc1)Cc1ccccc1Cl	-60% (inactive)	73.3%
CCCN(CC(=O)Nc1ccc(OC)c(OC)c1)CC(=O)Nc1ccc(F)c(F)c1F	-25% (inactive)	134%
Cc1ccc(N/C=C/C(=O)c2ccccc2)cc1C	7.69% (inactive)	107%
O=[N+]([O-])c1ccccc1NCc1ccccc1Cl	33.3% (inactive)	123%
CCC(=O)N1CCC(C(N)=O)(N2CCCCC2)CC1	33.3% (inactive)	108%
Cc1nc2ccccc2cc1C(=O)N/N=C/c1ccc([N+](=O)[O-])cc1	75% (active)	81%
